# Measurements: the supplement of paper PMC8728848
# The sample as a whole holds a higher share of the strongest signals than the screen did.
# B1: CLECb-Precomplexed (Mus musculus), P43025 (protein)
# chain: MAKNGLVLCILVVSLLLDQTDGYPSRMKARKHSKRRVKAKDDDLKSQVEKLWREVNALKEMQALQTVCLRGTKVHKKCYLASEGLKHYHEANEDCISKGGTLVVPRNSDEINALRDYGKRSLPGVNDFWLGINDMVTEGKFLDVHGFAVSFLNWDRAQPSGGKRENCVLFSQSAQGKWSDEACRSSKRYICEFIIPTRTRPLEQKLISEEDLAANDILDYKDDDDKV
# Experiments:
# Assay in all cases: glycan array binding signal (z-score within array); higher = stronger binding
# Conditions in all cases: glycan notation: IUPAC condensed, linker removed
# [1] = target: Gal(b1-4)GlcNAc(b1-3)Gal(b1-4)GlcNAc(b1-3)Gal(b1-4)GlcNAc(b1-3)Gal(b1-4)GlcNAc(b1-3)Gal(b1-4)GlcNAc(b1-2)[Gal(b1-4)GlcNAc(b1-3)Gal(b1-4)GlcNAc(b1-3)Gal(b1-4)GlcNAc(b1-3)Gal(b1-4)GlcNAc(b1-3)Gal(b1-4)GlcNAc(b1-6)]Man(a1-6)[Gal(b1-4)GlcNAc(b1-3)Gal(b1-4)GlcNAc(b1-3)Gal(b1-4)GlcNAc(b1-3)Gal(b1-4)GlcNAc(b1-3)Gal(b1-4)GlcNAc(b1-2)Man(a1-3)]Man(b1-4)GlcNAc(b1-4)[Fuc(a1-6)]GlcNAc
# Outline: (§1)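 The binding signal is a Z-score computed within each array. Data were drawn from 3228 arrays in the Consortium for Functional Glycomics database, restricted to those with a known protein sequence. Scores were averaged over arrays of the same protein sequence at different concentrations or buffers, and over linkers, and negative values can be taken as non-binding.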
# [2] = target: Gal3S(b1-4)[Fuc(a1-3)]Glc6S
# Outline: as §1
# [3] = target: Gal3S(b1-4)[Fuc(a1-3)]GlcNAc6S
# Outline: as §1
# Gal3S6S(b1-4)GlcNAc = target: Gal3S6S(b1-4)GlcNAc
# Outline: as §1
# Gal6S(b1-4)Glc6S = target: Gal6S(b1-4)Glc6S
# Outline: as §1
# Gal6S(b1-4)GlcNAc6S = target: Gal6S(b1-4)GlcNAc6S
# Outline: as §1
# [4] = target: GalNAc(b1-4)GlcNAc(b1-2)Man(a1-3)[GalNAc(b1-4)GlcNAc(b1-2)Man(a1-6)]Man(b1-4)GlcNAc(b1-4)GlcNAc
# Outline: as §1
# [5] = target: GlcNAc(a1-4)Gal(b1-4)GlcNAc(b1-3)Gal(b1-4)GlcNAc
# Outline: as §1
# [6] = target: GlcNAc(b1-3)Gal(b1-4)GlcNAc(b1-2)Man(a1-3)[GlcNAc(b1-3)Gal(b1-4)GlcNAc(b1-2)Man(a1-6)]Man(b1-4)GlcNAc(b1-4)[Fuc(a1-6)]GlcNAc
# Outline: as §1
# [7] = target: GlcNAc(b1-3)Gal(b1-4)GlcNAc(b1-3)Gal(b1-4)GlcNAc(b1-3)Gal(b1-4)GlcNAc(b1-2)Man(a1-3)[GlcNAc(b1-3)Gal(b1-4)GlcNAc(b1-3)Gal(b1-4)GlcNAc(b1-3)Gal(b1-4)GlcNAc(b1-2)Man(a1-6)]Man(b1-4)GlcNAc(b1-4)[Fuc(a1-6)]GlcNAc
# Outline: as §1
# GlcNAc(b1-3)Man = target: GlcNAc(b1-3)Man
# Outline: as §1
# [8] = target: GlcNAc(b1-3)[GlcNAc(b1-4)][GlcNAc(b1-6)]GlcNAc
# Outline: as §1
# [9] = target: GlcNAc(b1-4)Gal(b1-4)GlcNAc
# Outline: as §1
# [10] = target: GlcNAc(b1-4)GlcNAc(b1-4)GlcNAc
# Outline: as §1
# [11] = target: GlcNAc(b1-4)GlcNAc(b1-4)GlcNAc(b1-4)GlcNAc(b1-4)GlcNAc(b1-4)GlcNAc
# Outline: as §1
# [12] = target: Neu5Ac(a2-3)Gal(b1-3)GlcNAc(b1-2)Man(a1-3)[GlcNAc(b1-4)][Neu5Ac(a2-3)Gal(b1-3)GlcNAc(b1-2)Man(a1-6)]Man(b1-4)GlcNAc(b1-4)GlcNAc
# Outline: as §1
# [13] = target: Neu5Ac(a2-3)Gal(b1-4)GlcNAc(b1-2)Man(a1-3)[Neu5Ac(a2-6)Gal(b1-4)GlcNAc(b1-2)Man(a1-6)]Man(b1-4)GlcNAc(b1-4)GlcNAc
# Outline: as §1
# [14] = target: Neu5Ac(a2-3)Gal6S(b1-4)GlcNAc
# Outline: as §1
# [15] = target: Neu5Ac(a2-3)[GalNAc(b1-4)]Gal(b1-4)GlcNAc
# Outline: as §1
# Neu5Ac(a2-6)Gal = target: Neu5Ac(a2-6)Gal
# Outline: as §1
# [16] = target: Neu5Ac(a2-6)Gal(b1-4)GlcNAc(b1-2)Man(a1-3)Man(b1-4)GlcNAc(b1-4)GlcNAc
# Outline: as §1
# [17] = target: Neu5Ac(a2-6)Gal(b1-4)GlcNAc(b1-2)Man(a1-3)[Neu5Ac(a2-3)Gal(b1-4)GlcNAc(b1-2)Man(a1-6)]Man(b1-4)GlcNAc(b1-4)GlcNAc
# Outline: as §1
# [18] = target: Neu5Ac(a2-6)Gal(b1-4)GlcNAc(b1-2)Man(a1-3)[Neu5Ac(a2-6)Gal(b1-4)GlcNAc(b1-2)Man(a1-6)]Man(b1-4)GlcNAc(b1-4)[Fuc(a1-6)]GlcNAc
# Outline: as §1
# [19] = target: Neu5Ac(a2-6)Gal(b1-4)GlcNAc(b1-3)Gal(b1-4)GlcNAc(b1-3)Gal(b1-4)GlcNAc(b1-2)Man(a1-3)[Neu5Ac(a2-6)Gal(b1-4)GlcNAc(b1-3)Gal(b1-4)GlcNAc(b1-3)Gal(b1-4)GlcNAc(b1-2)Man(a1-6)]GalNAc
# Outline: as §1
binder,measurement,setting,value
B1,glycan array binding signal (z-score),[1],11.2
same,glycan array binding signal (z-score),[2],3.47
same,glycan array binding signal (z-score),[3],0.004
same,glycan array binding signal (z-score),Gal3S6S(b1-4)GlcNAc,-0.251
same,glycan array binding signal (z-score),Gal6S(b1-4)Glc6S,0.254
same,glycan array binding signal (z-score),Gal6S(b1-4)GlcNAc6S,0.049
same,glycan array binding signal (z-score),[4],0.242
same,glycan array binding signal (z-score),[5],-0.295
same,glycan array binding signal (z-score),[6],-0.522
same,glycan array binding signal (z-score),[7],-0.255
same,glycan array binding signal (z-score),GlcNAc(b1-3)Man,-0.185
same,glycan array binding signal (z-score),[8],-0.456
same,glycan array binding signal (z-score),[9],-0.159
same,glycan array binding signal (z-score),[10],-0.15
same,glycan array binding signal (z-score),[11],-0.322
same,glycan array binding signal (z-score),[12],-0.444
same,glycan array binding signal (z-score),[13],-0.245
same,glycan array binding signal (z-score),[14],-0.618
same,glycan array binding signal (z-score),[15],-0.321
same,glycan array binding signal (z-score),Neu5Ac(a2-6)Gal,-0.301
same,glycan array binding signal (z-score),[16],0.007
same,glycan array binding signal (z-score),[17],-0.03
same,glycan array binding signal (z-score),[18],2.94
same,glycan array binding signal (z-score),[19],3.49
